Assay outcomes: PubChem, several laboratories
Mtb betalactam = beta-lactam sensitization of Mtb H37Rv, H37Rv; inhibition, % at 25 µM; M. tuberculosis H37Rv growth with meropenem, percent inhibition; AID 434955, 2010; actives 0.27% (n = 330,000); call rule not given here;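 further: growth measured after seven days incubation then overnight dye step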
GDH-TPI counter-1 = GDH-TPI coupling enzyme inhibitors, primary screen, artefact control for M. tuberculosis FBA inhibitor project, biochemical, absorbance, full deck | inhibition, % at 4.8 µM | actives 1.2% (n = 360,000) | GDH-TPI coupled enzyme counterscreen, NADH absorbance; in the data active means inhibition above about 30%
Mtb hypoxia inh = PubChem AID 1159583; M. tuberculosis hypoxia-regulated fluorescent reporter, fluorescence; fluorescence inhibition, % (test concentration not listed); actives 0.1% (n = 300,000); in the data active means fluorescence inhibition mostly above about 23%, no sharp cut-off; inactive means mostly below about 17%
DUSP3 inh = VHR1 phosphatase inhibitors, primary screen, biochemical, absorbance, uHTS; Dual specificity protein phosphatase 3 (Homo sapiens), P51452; recombinant VHR phosphatase, pNPP absorbance; inhibition, % at 13.3 µM; actives 0.52% (n = 290,000); AID 1654, 2009; in the data active means inhibition above about 50%
Target sequence (P51452 whole entry, looked up): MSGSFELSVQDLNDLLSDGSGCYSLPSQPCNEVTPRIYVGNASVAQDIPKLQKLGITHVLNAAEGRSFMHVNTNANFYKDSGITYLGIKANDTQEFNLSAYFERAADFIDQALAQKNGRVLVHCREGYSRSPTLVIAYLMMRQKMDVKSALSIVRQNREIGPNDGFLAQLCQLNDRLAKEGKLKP
Mtb FBA inh = Mtb FBA enzyme inhibitors, primary screen, biochemical, fluorescence, strain H37Rv; purified M. tuberculosis FBA, fluorescence read-out; inhibition, % at 1 µM; actives 2.3% (n = 360,000); AID 588726, 2011
Target sequence (P9WQA3 whole entry, looked up): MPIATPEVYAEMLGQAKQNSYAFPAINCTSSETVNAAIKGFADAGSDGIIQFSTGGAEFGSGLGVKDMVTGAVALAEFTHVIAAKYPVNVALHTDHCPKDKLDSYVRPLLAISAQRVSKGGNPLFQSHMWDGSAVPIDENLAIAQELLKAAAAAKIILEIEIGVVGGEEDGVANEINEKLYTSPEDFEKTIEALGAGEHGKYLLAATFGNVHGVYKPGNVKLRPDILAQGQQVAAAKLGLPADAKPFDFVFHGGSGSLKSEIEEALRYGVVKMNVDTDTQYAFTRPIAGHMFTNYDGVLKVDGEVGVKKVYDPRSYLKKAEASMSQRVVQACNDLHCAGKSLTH
Mtb FBA confirm = M. tuberculosis aldolase blockers, biochemical, fluorescence, strain H37Rv, confirmation; inhibition, % at 1 µM; actives 78% (n = 5,600); shares compounds with Mtb FBA inh; purified M. tuberculosis FBA, fluorescence read-out
GDH-TPI counter-2 = GDH-TPI coupling enzyme inhibitors, artefact control for M. tuberculosis FBA inhibitor project, biochemical, fluorescence, high throughput | actives 81% (n = 5,600) | inhibition, % at 1 µM | shares compounds with Mtb FBA inh | GDH-TPI coupled enzyme counterscreen | AID 652141, 2013; in the data active means inhibition above about 10%
Large screens that a line does not name were inactive (follow-up assays come after a bar, where shown). Only some compounds are listed: those with a hit (about 3.6% of all), similar ones and a draw of the others. Unless noted, no stated cut-off is given here; in the data, active means inhibition above about 27%; inactive means the rest.

Cc1cc2oc(=O)c3c(c2cc1OCc1nn[nH]n1)CCCC3	none
CC(=O)Nc1ccc(S(=O)(=O)Nc2cccc(-c3csc(C)n3)c2)cc1	none
O=C(NCc1cccs1)c1cc2ccccc2o1	none (not shown: Mtb hypoxia inh)
CCCc1nc2ccc(N)cc2c(=O)n1Cc1ccccc1Cl	Mtb FBA inh 27.9 | Mtb FBA confirm 105.3 | GDH-TPI counter-2 83.2
Cc1cc(OCC(=O)N2CCC(C(=O)O)CC2)c2c3c(c(=O)oc2c1)CCC3	Mtb FBA inh 98 (no result: Mtb hypoxia inh) | Mtb FBA confirm 166 | GDH-TPI counter-2 133
COc1ccccc1C(=O)NCC(=O)NN=Cc1cn[nH]c1-c1ccccc1	none (no result: Mtb betalactam, GDH-TPI counter-1, DUSP3 inh, Mtb FBA inh)
Cc1ccc(Oc2coc3cc(O)ccc3c2=O)cc1	Mtb FBA inh 40 | Mtb FBA confirm 53 | GDH-TPI counter-2 57
CCOC(=O)C1C2COc3ccc(Br)cc3C2N2C(=O)c3c(C)cc(C)cc3NC(=O)[C@@]12C (stereo not given in full)	none (no result: Mtb betalactam, GDH-TPI counter-1, DUSP3 inh, Mtb FBA inh)
Cc1ccc(/C=N/NC(=O)c2ccccc2OCc2ccc(F)cc2)o1	Mtb FBA inh 93.8 (no result: Mtb hypoxia inh) | Mtb FBA confirm 54.1 | GDH-TPI counter-2 47.0
COc1ccc(-c2cc3nc(-c4ccccc4)cc(N4CCC(O)CC4)n3n2)cc1	Mtb FBA inh 79.7 | Mtb FBA confirm 39.0 | GDH-TPI counter-2 27.0
O=c1oc2cc(O)ccc2cc1-c1nc2c(s1)CCc1ccccc1-2	Mtb FBA inh 37.9 | GDH-TPI counter-2 active
Cc1c(C(=O)Nc2ccc(F)cc2)c2ccccn2c1CCc1ccncc1	Mtb FBA inh 32 | Mtb FBA confirm active | GDH-TPI counter-2 active
COC(=O)C1=C(c2ccccc2OCc2ccccc2)CC2CCC1N2C(=O)NCc1ccc(C(C)(C)C)cc1 (stereo not given)	none (no result: Mtb betalactam, GDH-TPI counter-1, DUSP3 inh, Mtb FBA inh)
COc1ccccc1NC(=O)C(=O)NN=C(C)CC(=O)Nc1ccccn1	none (no result: Mtb betalactam, GDH-TPI counter-1, DUSP3 inh, Mtb FBA inh)
c1ccc(C2=NN(c3ccccc3)CC2)cc1	Mtb FBA inh 48.5 | Mtb FBA confirm inactive | GDH-TPI counter-2 inactive
N#Cc1ccccc1OCC(=O)OCC(=O)N1CCN(C(=O)c2ccco2)CC1	Mtb FBA inh 73.9 | Mtb FBA confirm 170.5 | GDH-TPI counter-2 147.1
Cc1cc(C)nc(NS(=O)(=O)c2ccc(N/C=C/C(=O)c3ccc(Cl)c(Cl)c3)cc2)n1	none (no result: Mtb hypoxia inh)
CN1C(=O)c2ccccc2N(C)C1c1cccc(O)c1 (stereo not given)	Mtb FBA inh 59 (no result: Mtb hypoxia inh) | Mtb FBA confirm inactive | GDH-TPI counter-2 inactive
CCOC(=O)CNc1c(-c2ccc(O)cc2)nc2ccccn12	Mtb FBA inh 40 | Mtb FBA confirm inactive | GDH-TPI counter-2 inactive
COc1ccc2[nH]c(C(=O)O)c(CCNC(C)=O)c2c1	Mtb FBA inh 49.4 | Mtb FBA confirm 125.2 | GDH-TPI counter-2 106.4
CCN1c2ccccc2-c2nc3ccccc3n2C1c1ccncc1 (stereo not given)	none
CC1CCCCN1Cc1c(O)ccc2c(=O)c(-c3ccc(Cl)cc3Cl)coc12 (stereo not given)	Mtb FBA inh 62 | Mtb FBA confirm active | GDH-TPI counter-2 active
CCC1C(OC(=O)NCc2ccccc2)CC2CCN3C(=O)CCCC1C23 (stereo not given)	none (no result: Mtb betalactam, GDH-TPI counter-1, DUSP3 inh, Mtb FBA inh)
Cc1c(OCC(=O)NCc2ccccn2)ccc2c(-c3ccccc3)cc(=O)oc12	none (no result: Mtb hypoxia inh)
Cc1cc(NC(=O)COC(=O)CC2CCCC2)c([N+](=O)[O-])cc1C	none
CC(C)Cn1cc(C(=O)N2CCOCC2)c2c3ccccc3n(C)c2c1=O	Mtb FBA inh 41 | Mtb FBA confirm 42 | GDH-TPI counter-2 26
CC1CCN(C(=O)C=Cc2ccc(C(C)(C)C)cc2)CC1	none (no result: Mtb betalactam, GDH-TPI counter-1, DUSP3 inh, Mtb FBA inh)
O=C(c1cccc(Br)c1)N1CCN(c2ccc(N3CCOCC3)nn2)CC1	none (no result: DUSP3 inh)
CCN(CC)CCn1c(SCC(=O)Nc2cccc(OC)c2)nc2c(sc3ccccc32)c1=O	none
COc1ccc2[nH]c(C(=O)N(Cc3ccccn3)Cc3ccccn3)cc2c1	Mtb FBA inh 34.4 | Mtb FBA confirm 132.1 | GDH-TPI counter-2 112.9
Oc1ccc(Br)cc1C=NNC(=S)NCCc1ccccc1	none (no result: Mtb betalactam, GDH-TPI counter-1, DUSP3 inh, Mtb FBA inh)
O=c1cc2oc3cc(O)c(O)cc3c(-c3ccccc3O)c-2cc1O	none (no result: Mtb betalactam)
Cc1nn(-c2ccccc2)c2sc(C(=O)N(CC(=O)NC3CCCC3)Cc3ccco3)cc12	none (no result: Mtb betalactam, Mtb hypoxia inh)
O=c1[nH]c2ccccc2nc1-c1cccs1	Mtb FBA inh 104 | Mtb FBA confirm 143 | GDH-TPI counter-2 107
O=C(CSCc1ccccc1)NN=Cc1ccccc1OCc1ccccc1	none (no result: Mtb betalactam, GDH-TPI counter-1, DUSP3 inh, Mtb FBA inh)
CCc1n[nH]c(=S)n1N=Cc1ccc(N(CC)CC)cc1	none (no result: Mtb betalactam, GDH-TPI counter-1, DUSP3 inh, Mtb FBA inh)
COc1cc(/C=N/NC(=O)CSCc2ccc([N+](=O)[O-])cc2)cc(OC)c1OC	Mtb betalactam inconclusive (no result: Mtb hypoxia inh)
CN1CCN(CCC(=O)NN=Cc2cc3c(cc2[N+](=O)[O-])OCO3)CC1	none (no result: Mtb betalactam, GDH-TPI counter-1, DUSP3 inh, Mtb FBA inh)
CN1C(=O)c2ccccc2N(C)C1c1ccc(F)cc1 (stereo not given)	Mtb FBA inh 54 | Mtb FBA confirm 40 | GDH-TPI counter-2 35
N#Cc1cc2c(=O)n3ccccc3nc2n(CCCn2ccnc2)c1=N	none
O=C(Nc1cnc2ccccn2c1=O)c1ccc(F)cc1	none
COc1ccc(-n2c(SCC(=O)NN=C(C)c3cccnc3)nc3ccccc3c2=O)cc1	none (no result: Mtb betalactam, GDH-TPI counter-1, DUSP3 inh, Mtb FBA inh)
CC1(C)Oc2ccc3ccc(=O)oc3c2CC1O (stereo not given)	Mtb FBA inh 78 | Mtb FBA confirm 80 | GDH-TPI counter-2 69
CC1(C(=O)N(CC(=O)NC2CCCC2)Cc2ccco2)CC(=O)N=C2C=CC=CN21 (stereo not given)	Mtb FBA inh 65.0 | Mtb FBA confirm 118.4 | GDH-TPI counter-2 71.9
Nc1c(O)cccc1C(=O)O	Mtb FBA inh 40 (no result: DUSP3 inh) | Mtb FBA confirm active | GDH-TPI counter-2 193
Clc1ccc(C=NNc2ccccc2)cc1	none (no result: Mtb betalactam, GDH-TPI counter-1, DUSP3 inh, Mtb FBA inh)
Cc1ccc(C)c(Oc2coc3cc(O)ccc3c2=O)c1	Mtb FBA inh 38 | Mtb FBA confirm 128 | GDH-TPI counter-2 104
CCC(NC(=O)Cc1c(C)c2c(cc(C)c3c(C)c(C)oc32)oc1=O)C(=O)O (stereo not given)	Mtb FBA inh 36.6 | Mtb FBA confirm 193.0 | GDH-TPI counter-2 178.6
CCOC(=O)C1=C(C)NC(=O)NC1c1cn(-c2ccccc2)nc1-c1cccs1 (stereo not given)	none
